Consider 17 compounds from PubChem BioAssay (NCATS).

As usually defined, the viability is a read-out of living cells in per cent, often relative to untreated cells.

Records with an inconclusive call do not appear. A number with no mark means an inactive call. Calls of active or inactive are those of the source. Calls follow the shape of the dose curve; as a rule, active = well fitted cell-killing curve with a large enough effect; inconclusive = small, poorly fitted or top-dose-only effect, or effect the other way; inactive = no such curve, though single readings can be large or run the other way.

The nature of assay [1]: Quantitative High-Throughput drug screen in 47 multiple myeloma cell lines against the NCATS MIPE library collection: KMS28PE_JCRB cell viability assay (AID 1918983). Also: nearly all actives have a fitted effect of over 35% in size. In outline:
(§1)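 500 cells/well; MIPE 4.0 drugs pin-transferred; 48 h, 37C, 5% CO2. CellTiter-Glo, 5 min RT, luminescence. Controls: DMSO 100%, media 0%.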

The nature of assay [2]: Quantitative High-Throughput drug screen in 47 multiple myeloma cell lines against the NCATS MIPE library collection: KMS34_JCRB cell viability assay (AID 1918985). Also: nearly all actives have a fitted effect of over 40% in size. The essentials: as §1
Assay [3] in a line: Quantitative High-Throughput drug screen in 47 multiple myeloma cell lines against the NCATS MIPE library collection: OCIMY7_PLB cell viability assay (AID 1918987). Also: nearly all actives have a fitted effect of over 65% in size. The essentials: as §1
Assay [4] is described as follows: Quantitative High-Throughput drug screen in 47 multiple myeloma cell lines against the NCATS MIPE library collection: OCIMY5_PLB cell viability assay (AID 1918988). Also: nearly all actives have a fitted effect of over 65% in size. In outline:
as §1

Assay [5] can be described thus: Quantitative High-Throughput drug screen in 47 multiple myeloma cell lines against the NCATS MIPE library collection: OPM1_PLB cell viability assay (AID 1918989). Also: nearly all actives have a fitted effect of over 40% in size. In outline:
as §1

The nature of assay [6]: Quantitative High-Throughput drug screen in 47 multiple myeloma cell lines against the NCATS MIPE library collection: SKMM1_PLB cell viability assay (AID 1919863). Also: nearly all actives have a fitted effect of over 35% in size. As to viability: series mostly up to about 46 µM. The conditions noted are these: SKMM1 myeloma viability, CellTiter-Glo ATP, 48 h; viability: stronger effect = lower value. The essentials:
as §1
A general note: Cellular ATP, detected with luciferase, serves as a proxy for viable cell number.

A short description of assay [7]: Quantitative High-Throughput drug screen in 47 multiple myeloma cell lines against the NCATS MIPE library collection: U266_ATCC cell viability assay (AID 1919864). Also: nearly all actives have a fitted effect of over 35% in size. In outline:
as §1

The nature of assay [8]: Quantitative High-Throughput drug screen in 47 multiple myeloma cell lines against the NCATS MIPE library collection: VP6_DJ cell viability assay (AID 1919867). Also: nearly all actives have a fitted effect of over 40% in size. The essentials:
as §1

Assay [9] in a line: Quantitative High-Throughput drug screen in 47 multiple myeloma cell lines against the NCATS MIPE library collection: PE2_PLB cell viability assay (AID 1919869). Also: nearly all actives have a fitted effect of over 35% in size. In outline:
as §1

Assay [10] can be described thus: Quantitative High-Throughput drug screen in 47 multiple myeloma cell lines against the NCATS MIPE library collection: PCM6_Riken cell viability assay (AID 1919870). Also: nearly all actives have a fitted effect of over 30% in size. In outline: as §1
Assay [11] is described as follows: Quantitative High-Throughput drug screen in 47 multiple myeloma cell lines against the NCATS MIPE library collection: RPMI8226_ATCC cell viability assay (AID 1919871). Also: nearly all actives have a fitted effect of over 30% in size. In outline:
as §1

Assay [12] in a line: Quantitative High-Throughput drug screen in 47 multiple myeloma cell lines against the NCATS MIPE library collection: OPM2_DSMZ cell viability assay (AID 1919872). Also: nearly all actives have a fitted effect of over 30% in size. The essentials:
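Primary qHTS used for cherry-picking: cells at 500/well, library compounds for 48 h (37C, 5% CO2), luminescent ATP assay.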

A short description of assay [13]: Quantitative High-Throughput drug screen in 47 multiple myeloma cell lines against the NCATS MIPE library collection: KMS11_JCRBsus cell viability assay (AID 1919873). Also: nearly all actives have a fitted effect of over 50% in size. In outline: as §1
A short description of assay [14]: Quantitative High-Throughput drug screen in 47 multiple myeloma cell lines against the NCATS MIPE library collection: L363_DSMZ cell viability assay (AID 1918984). Also: nearly all actives have a fitted effect of over 40% in size. The essentials:
as §1

The nature of assay [15]: Quantitative High-Throughput drug screen in 47 multiple myeloma cell lines against the NCATS MIPE library collection: XG6_PLB cell viability assay (AID 1919865). Also: nearly all actives have a fitted effect of over 40% in size. The essentials: as §1
Assay [16] can be described thus: Quantitative High-Throughput drug screen in 47 multiple myeloma cell lines against the NCATS MIPE library collection: KMS28BM_JCRB cell viability assay (AID 1919874). Also: nearly all actives have a fitted effect of over 35% in size. In outline: as §1
Assay [17] can be described thus: Quantitative High-Throughput drug screen in 47 multiple myeloma cell lines against the NCATS MIPE library collection: XG1_PLB cell viability assay (AID 1919866). Also: nearly all actives have a fitted effect of over 35% in size. The essentials: as §1
Potency is read from the fitted curve at half-maximal effect.

For the compound `NC(=O)c1cccc(N)c1`, the Potency result in [1], in [2], in assay [4], in assay [5], in [7] and in assay [9] was “inactive” each time. Also, the Potency result in [10], in assay [11], in [12] and in assay [13] was “inactive” each time. Also, the Potency in [3] is 4.69 µM (active); in assay [8], 8.33 µM (active). Besides, the viability in assay [6] is 132%.

With `Cc1ccc(S(=O)(=O)N[C@@H](Cc2ccccc2)C(=O)CCl)cc1`, the Potency in assay [1] is 20.9 µM (active); in assay [14], 11.8 µM (active); in [2], 20.9 µM (active); in [3], 3.32 µM (active); in assay [4], 7.43 µM (active); in [5], 9.35 µM (active). For the same compound, the Potency in [6] was 18.7 µM (active); in assay [7], 18.7 µM (active); in assay [15], 14.8 µM (active); in assay [8], 9.35 µM (active); in assay [9], 10.5 µM (active); in assay [10], 11.8 µM (active). Further, the Potency was 20.9 µM (active) in [11], 18.7 µM (active) in assay [12], 9.35 µM (active) in [13] and 11.8 µM (active) in [16].

Turning to `CN(Cc1cc(Br)cc(Br)c1N)C1CCCCC1`, the Potency entry in assay [1], in assay [14], in assay [5], in [15] and in assay [13] was “inactive” each time.

Regarding `NC(N)=NC(N)=NCCc1ccccc1`, the Potency was 5.26 µM (active) in [1]; 14.8 µM (active) in assay [14]; 1.66 µM (active) in [2]; 13.2 µM (active) in [4]; 20.9 µM (active) in assay [5]; 7.43 µM (active) in assay [17]. Further, the values for the Potency in assay [8], in assay [11] and in assay [16] were 10.5 µM (active), 20.9 µM (active) and 7.43 µM (active), respectively.

As to `Nc1[nH]c(=O)ncc1F`, the Potency result in assay [1], in assay [14], in [3], in [5], in [9] and in assay [12] was “inactive” in each case. In addition, the Potency entry in [13] and in [16] was “inactive” each time. Moreover, the viability in assay [6] was 117%. Besides, the Potency in assay [7] was 2.64 µM (active); in assay [15] it was 26.4 µM (active); in assay [8], 20.9 µM (active).

With `CCOCC(O)COc1ccc(NC(=O)CC[S+](C)C)cc1` (configuration not stated), the Potency result in [1], in assay [14], in assay [2], in assay [4], in assay [5] and in [15] was “inactive” in each case. The Potency entry in assay [17], in assay [8], in [9] and in assay [11] was “inactive” in each case. In addition, the viability in assay [6] is 111%.

`CCCCOc1ccc(CC(=O)NO)cc1`: the Potency in [1] is 20.9 µM (active); in assay [14], 18.7 µM (active); in assay [3] it was 16.6 µM (active); in [4] it was 9.35 µM (active); in [5] it was 14.8 µM (active); in assay [7], 8.33 µM (active). For the same compound, the Potency result in [17], in assay [10] and in assay [16] was “inactive” throughout.

Regarding `Nc1ccc(S(=O)(=O)Nc2ccccn2)cc1`, the Potency result in assay [1], in [14], in assay [2], in [5], in assay [15] and in assay [8] was “inactive” each time. For the same compound, the Potency entry in assay [9], in [10], in [13] and in assay [16] was “inactive” in each case.

For the compound `Nc1nc(=S)c2[nH]cnc2[nH]1`, the Potency was 8.33 µM (active) in [1]; 2.96 µM (active) in assay [2]; 1.32 µM (active) in [3]; 3.72 µM (active) in assay [4]; 1.18 µM (active) in [5]; 5.9 µM (active) in assay [6]. The Potency in assay [7] was 8.33 µM (active); in assay [15], 1.05 µM (active); in assay [17], 0.662 µM (active); in assay [8], 1.66 µM (active); in [9], 1.66 µM (active); in assay [10], 7.43 µM (active). For the same compound, the Potency in assay [11] was 4.69 µM (active); in assay [13], 4.18 µM (active); in [16], 5.26 µM (active).

Consider `NC1(c2ccc(-c3nc4ccn5c(=O)[nH]nc5c4cc3-c3ccccc3)cc2)CCC1`, for which the Potency in [1] was 6.62 µM (active); in [14] it was 2.64 µM (active); in assay [2], 9.35 µM (active); in assay [5], 3.32 µM (active); in assay [6], 7.43 µM (active); in assay [7], 20.9 µM (active). In addition, the Potency in assay [15] is 20.9 µM (active); in [17], 20.9 µM (active); in assay [8], 1.87 µM (active); in assay [10], 1.66 µM (active); in assay [11] it was 1.05 µM (active); in assay [13], 5.26 µM (active).

Regarding `COC(=O)Nc1nc2ccc(Sc3ccccc3)cc2[nH]1`, the Potency in assay [1] was 5.26 µM (active); in assay [14], 0.469 µM (active); in assay [2] it was 2.96 µM (active); in assay [3], 0.209 µM (active); in assay [4], 1.18 µM (active); in assay [5], 1.66 µM (active). Besides, the Potency in assay [8] is 1.05 µM (active); in assay [9], 1.18 µM (active); in [11], 5.26 µM (active); in assay [12], 3.32 µM (active); in assay [13] it was 0.935 µM (active); in assay [16] it was 0.935 µM (active).

On to `CC(C)(Sc1cc(C(C)(C)C)c(O)c(C(C)(C)C)c1)Sc1cc(C(C)(C)C)c(O)c(C(C)(C)C)c1`, for which the Potency result in [1], in assay [2], in assay [4], in assay [13] and in assay [16] was “inactive” in each case. Further, the values for the Potency in assay [7], in [8] and in [9] were 3.32 µM (active), 18.7 µM (active) and 6.62 µM (active), respectively.

On to `CCOC(=O)[C@H](CCc1ccccc1)N[C@H]1CS[C@H](c2cccs2)CN(CC(=O)O)C1=O`, for which the Potency in assay [1] is 18.7 µM (active); in assay [2] it was 10.5 µM (active); in assay [4] it was 16.6 µM (active); in assay [5], 5.9 µM (active); in [7], 5.9 µM (active); in assay [15] it was 2.35 µM (active). Moreover, the Potency in assay [8] is 0.296 µM (active); in assay [10] it was 1.05 µM (active); in [11], 16.6 µM (active); in assay [13] it was 1.66 µM (active).

For the compound `CCn1cc(C(=O)O)c(=O)c2cc(F)c(N3CCN(C)CC3)cc21`, the Potency result in [1], in assay [2], in assay [4], in [7], in assay [17] and in assay [8] was “inactive” throughout. Also, the Potency entry in assay [9], in assay [10], in assay [12] and in assay [13] was “inactive” throughout.

Turning to `CN(CCOc1ccc(CC2SC(=O)NC2=O)cc1)c1ccccn1` (configuration not stated), the Potency entry in assay [1], in assay [2], in assay [5], in assay [15], in [8] and in assay [9] was “inactive” each time. The Potency entry in assay [10], in [12], in assay [13] and in [16] was “inactive” throughout. The values for the Potency in [4] and in assay [7] were 1.05 µM (active) and 16.6 µM (active), respectively. Moreover, in assay [6], the viability is 112%.

For the compound `Cc1cccc(Nc2ccncc2S(=O)(=O)NC(=O)NC(C)C)c1`, the Potency entry in [1], in assay [2], in assay [5], in [7], in [15] and in [12] was “inactive” in each case. For the same compound, the Potency is 0.0013 µM (active) in assay [4] and 7.43 µM (active) in assay [8].

For the compound `C[C@@H](NCCCc1cccc(C(F)(F)F)c1)c1cccc2ccccc12`, the Potency entry in assay [1], in assay [2], in assay [4], in assay [7], in assay [15] and in assay [10] was “inactive” throughout. Further, the Potency result in assay [12], in assay [13] and in assay [16] was “inactive” each time.
